Screening data deposited in PubChem BioAssay by several laboratories.
Only some compounds are listed: those with a hit (about 5.7% of all), similar ones and a draw of the others.
FAS TE block – FAS thioesterase domain inhibitors, primary screen, biochemical, fluorescence intensity, uHTS | recombinant FAS-TE, OMFH fluorogenic substrate, fluorescence endpoint | inhibition, % at 15 µM | 0.67% of 360,000 active | AID 602261, 2012;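 active = compounds whose normalised, plate-corrected inhibition of enzyme fluorescence in the single-dose primary screen is 50% or more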
NR3A LBD binder – binders of NR3A ligand-binding domain, primary screen, biophysical, differential scanning fluorimetry, uHTS. Glutamate receptor ionotropic, NMDA 3A (GRIN3A) ligand-binding domain. NR3A LBD differential scanning fluorimetry, Tm shift; 0% = protein alone, 100% = glycine-bound protein. Tm shift relative to glycine control, % at 25 µM. 2.5% of 340,000 active. AID 1259313, 2017;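 active = melting temperature shift of at least 10% of the positive control shift, at one fixed dose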
MPTP inh – mitochondrial permeability transition pore inhibitors, primary screen, biochemical, isolated mouse mitochondria, absorbance; 1.4% of 360,000 active; Ca2+ swelling absorbance, 30 min; inhibition, % at 10 µM;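 active = inhibition of 50% or more, scaled per plate between neutral and stimulator controls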
rCAG RNA binder – binders of r(CAG) RNA repeats, primary screen, biochemical, fluorescence; 1.3% of 370,000 active; inhibition, % at 3 µM; r(CAG) RNA repeat, TO-PRO-1 dye displacement fluorescence;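 active = inhibition above the plate cutoff, the mean of all test compounds on that plate plus 3 SD, cut at about 35% in these data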;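 note: higher means more dye released from RNA so lower well fluorescence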
Myeloid diff MLP – induction of myeloid progenitor differentiation, primary screen, cell-based, flow cytometry, MLPCN library; ER-HoxA9 myeloid progenitors, lysozyme-GFP differentiation; calls only at 10 µM; 1% of 360,000 active;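 active = normalized GFP-positive differentiation at or above the plate's own cutoff, the solvent-only control mean plus 3 SD; inconclusive = no clear call, values can overlap the other calls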;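 note: cells exposed to compound for four days before flow analysis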
MPTP counter – fluorescence retest of MPTP screen hits in isolated mitochondria, single concentration; shares compounds with MPTP inh; AID 624504, 2012; membrane potential, Rhodamine 123 fluorescence; 78% of 5,000 active; inhibition, % at 10 µM; in the data active = inhibition above about 22%
MPTP swell DR – mitochondrial permeability transition pore inhibitors, dose response, biochemical, absorbance, uHTS hits | shares compounds with MPTP inh | AID 651561, 2012 | 58% of 780 active | IC50, µM | isolated mitochondria swelling; in the data active = IC50 below about 20 µM
MPTP counter DR – fluorescent counter-screen in isolated mitochondria, dose response, counter-screen for MPTP inhibitor project, biochemical, fluorescence, uHTS hits; shares compounds with MPTP inh; 49% of 780 active; AID 651564, 2012; isolated mitochondria counterscreen, fluorescence read-out; IC50, µM; in the data active = IC50 below about 80 µM
Hits are given with their value; . = inactive; ? = inconclusive; / = no result shown; + = active, no number.

SMILES	FAS TE block	NR3A LBD binder	MPTP inh	rCAG RNA binder	Myeloid diff MLP	MPTP counter	others
Fc1ccc(-[n+]2nc(Nc3ccccc3)sc2-c2c(Cl)cccc2Cl)cc1	.	.	.	.	.	/
CCOC(=O)C1=NOC(C(C)=O)(C(=O)Nc2cc(C)cc(C)c2)C1 (stereo not drawn)	/	/	/	.	/	/
CC[C@@H]1C=C(C(=O)O)[C@H](c2ccc3c(c2)OCO3)N1S(=O)(=O)c1ccc(C)cc1	.	.	.	.	.	/
Cc1nc2c(-c3ccc(F)cc3)c(C)nn2c(C)c1CCC(=O)Nc1ccccc1F	.	.	.	.	.	/
CC(C)C[C@H]1COc2cc(N3CCOCC3)ccc2S(=O)(=O)N1	/	/	/	.	/	/
c1ccc(-c2nnc(-c3c[nH]c4ccccc34)nc2-c2ccccc2)cc1	.	.	.	.	.	/
COc1ccc(CCNCC(O)COc2ccc(OC)cc2C(C)(C)C)cc1 (stereo not drawn)	.	.	80	.	.	.	MPTP swell DR=6.2;MPTP counter DR=41
FC(F)Sc1ccc(NC(=S)NCc2ccccc2)cc1	.	12.4	85.2	.	.	92.3
CC(=O)c1cccc(NC(=S)NCCc2ccc(Cl)cc2)c1	.	15	83	.	.	100
Cc1c(C)n(CC(O)CN2CCCCC2)c2ccccc12 (stereo not drawn)	.	.	.	.	.	/
COc1ccccc1N(CC(=O)NCC1CCCO1)C(=O)CCC(=O)Nc1nccs1 (stereo not drawn)	.	.	.	.	.	/
O=C(CSCc1ccccc1)Nc1ccc(F)c(F)c1	.	.	71	.	.	63
COc1ccc(-c2nc(CCNC(=O)c3cccs3)cs2)cc1	.	.	64	.	?	.	MPTP swell DR=.;MPTP counter DR=47
Cc1ccc(C(=O)N(CC(=O)Nc2ccc(Cl)c(Cl)c2)Cc2ccco2)cc1	.	.	53	.	.	71
c1ccc(Cn2ncc3c(N4CCCCC4)ncnc32)cc1	.	.	.	.	.	/
CC1(C)CC(=O)C=C(Nc2ccc(O)c(C(=O)O)c2)C1	.	.	.	.	.	/
Cc1cccc(/N=C/c2nc(-c3ccccc3Br)oc2O)n1	.	.	.	.	.	/
C[C@@H]1CCCCO[C@@H](CN(C)C(=O)Nc2ccc(C(F)(F)F)cc2)[C@@H](C)CN([C@H](C)CO)C(=O)c2cc(NS(=O)(=O)c3ccc(Cl)cc3)ccc2O1	/	/	/	.	/	/
O=c1c2c(nc3nc(NCc4ccc(Cl)cc4)[nH]n13)CCC2	.	.	.	.	.	/
Cc1ccc(C(C2=C(O)CC(C)(C)CC2=O)C2C(=O)CC(C)(C)CC2=O)s1 (stereo not drawn)	.	.	.	.	.	/
Cc1ccc(S(=O)(=O)N2CCC[C@H]2C(=O)NC2CCCCC2)cc1	.	.	.	.	.	/
CC(/C=N\NC(=O)Cn1c(C)nc2ccccc21)=C\c1ccccc1	.	.	54	.	+	65
Nc1ccc2c(c1)C(O)c1cccc(C(=O)O)c1-2 (stereo not drawn)	.	.	.	.	.	/
Cc1cccc(Nc2nnc(SCc3cn4ccsc4n3)s2)c1	.	.	76.0	.	.	.	MPTP swell DR=.;MPTP counter DR=.
Cc1cccc(OCCCCc2c(C)n[nH]c2C)c1C	.	.	54	.	.	83
SMILES	FAS TE block	NR3A LBD binder	MPTP inh	rCAG RNA binder	Myeloid diff MLP	MPTP counter	others
COc1ccc(C)cc1Nc1n[n+](-c2ccccc2)c(-c2ccc(N(C)C)cc2)s1	.	.	88.8	.	.	100.0
CC(C)(C)c1nc(N2CCN(C(=O)c3ccco3)CC2)c2nnn(Cc3ccccc3)c2n1	.	.	53.9	.	.	68.9
O=C(/C=C/c1c(Cl)cccc1Cl)Nc1ccncc1	.	27	62	.	.	57
N=c1n(Cc2ccccc2)c2ccccc2n1CC(O)COc1ccc(Cl)cc1Cl (stereo not drawn)	.	.	74	.	?	.
N=c1n(CC(=O)c2ccc([N+](=O)[O-])cc2)c2ccccc2n1Cc1ccc(Cl)cc1	.	.	88	.	.	.
O=C(OCc1cn([C@H]2C[C@H](c3ccc(Cl)cc3)N(CC3CCCCC3)C[C@@H]2O)nn1)c1ccccc1	.	/	.	.	.	/
O=[N+]([O-])c1cccc(-c2ccn[nH]2)c1	.	.	.	.	.	/
CC1CCCN(CCC(=O)c2ccc(Br)cc2)C1 (stereo not drawn)	.	.	114	.	.	.	MPTP swell DR=5.7;MPTP counter DR=.
Cc1noc(C)c1COC(=O)c1ccc2c(c1)OCCO2	.	.	.	.	.	/
COc1ccc(-c2nc3ccc(C(=O)NCCCN4CCOCC4)cc3nc2-c2ccc(OC)cc2)cc1	.	.	84	.	.	.	MPTP swell DR=4.9;MPTP counter DR=.
CCOC(=O)c1c(C)[nH]c(C(=O)N/N=C/c2cc([N+](=O)[O-])ccc2O)c1C	.	.	56	.	.	.
O=C(Nc1ccc([N+](=O)[O-])cc1)N1CCCCCC1	.	.	61.8	.	.	95.8
COc1cccc(/C=C2/Sc3ccc(C(=O)NCCN4CCCC4)cc3NC2=O)c1	.	.	55.4	.	?	.	MPTP swell DR=5.96;MPTP counter DR=77.4
Cc1c(-c2ccccc2)c(=O)oc2cc(O)ccc12	.	.	.	.	.	/
Cc1cccc(NC(=O)CNC(=O)c2cccs2)n1	.	.	.	.	.	/
O=C1c2cccc(OCC(=O)N3CCCc4ccccc43)c2CCN1Cc1cccnc1	.	.	82	.	.	34
O=C(NCCN1C(=O)S/C(=C\c2cccnc2)C1=O)c1cc(S(=O)(=O)N2CCOCC2)ccc1F	.	.	.	.	.	/
O=C(NCc1cc(C(F)(F)F)cc(C(F)(F)F)c1)c1cc(-c2cc(F)ccc2OCC2CCCO2)n[nH]1 (stereo not drawn)	.	/	.	.	.	/
COc1ccc(NC(=O)C2(C)CCN2CCOc2ccccc2)cc1OC (stereo not drawn)	.	/	.	.	.	/
Cc1cc(Cl)ccc1NC(=S)NCc1ccc(Cl)cc1	.	.	84	.	.	99
CC(=O)C1=C(C)N(Cc2ccc(Br)cc2)C(=S)NC1c1ccc(F)cc1 (stereo not drawn)	/	/	/	.	/	/
C[C@@H]1ON(C)[C@H]2C[C@H]3c4[nH]c5cccc(-c6ccc7c(c6)OCO7)c5c4CCN3C(=O)[C@@H]12	/	/	/	.	/	/
Cc1ccc(NC(=O)Cc2ccc(Cl)c(Cl)c2)cc1S(=O)(=O)N(C)C	.	.	88.5	.	.	88.0
Cc1ccc(Oc2cc([N+](=O)[O-])cc3c2C(=O)Nc2ccccc2O3)cc1	.	.	56.2	.	+	28.6
CC1(C)CC(=O)C(C(C2=C(O)CC(C)(C)CC2=O)c2ccc(Br)s2)C(=O)C1 (stereo not drawn)	.	.	73.1	.	.	79.6
